Autofluor counter: counter-screen for toxin protease inhibitors: compound fluorescence; compound autofluorescence counterscreen, microsphere flow cytometry; stronger effect = higher value; fluorescence intensity (test concentration not listed); 3.1% of 360,000 active; in the data active means fluorescence intensity above about 16000; inconclusive means no clear call, values can overlap the other calls
MazF activator: increases E. coli MazEF RNase cleavage of RNA; 0.32% of 350,000 active; activation, % at 20 µM; AID 504720; FAM/BHQ RNA-DNA oligo cleavage fluorescence, 5 h; in the data active means activation above about 50%
BoNT A protease: inhibitors of Botulinum neurotoxin A light chain protease | AID 588499 | 0.17% of 360,000 active | multiplex microsphere protease substrate cleavage, flow cytometry | inhibition, % at 10 µM
BoNT-F LC inh: blocks Botulinum neurotoxin F light chain protease; Multiplex microsphere protease cleavage assay, flow cytometry; inhibition, % at 10 µM; 0.22% of 360,000 active; in the data active means inhibition above about 35%, passing the limit was not always enough; inconclusive means no clear call, values can overlap the other calls
Anthrax LF prot: anthrax lethal factor protease inhibition; AID 588501; P15917; 0.12% of 360,000 active; inhibition, % at 10 µM; multiplex microsphere protease cleavage assay, LF
Target sequence (P15917 whole entry, looked up): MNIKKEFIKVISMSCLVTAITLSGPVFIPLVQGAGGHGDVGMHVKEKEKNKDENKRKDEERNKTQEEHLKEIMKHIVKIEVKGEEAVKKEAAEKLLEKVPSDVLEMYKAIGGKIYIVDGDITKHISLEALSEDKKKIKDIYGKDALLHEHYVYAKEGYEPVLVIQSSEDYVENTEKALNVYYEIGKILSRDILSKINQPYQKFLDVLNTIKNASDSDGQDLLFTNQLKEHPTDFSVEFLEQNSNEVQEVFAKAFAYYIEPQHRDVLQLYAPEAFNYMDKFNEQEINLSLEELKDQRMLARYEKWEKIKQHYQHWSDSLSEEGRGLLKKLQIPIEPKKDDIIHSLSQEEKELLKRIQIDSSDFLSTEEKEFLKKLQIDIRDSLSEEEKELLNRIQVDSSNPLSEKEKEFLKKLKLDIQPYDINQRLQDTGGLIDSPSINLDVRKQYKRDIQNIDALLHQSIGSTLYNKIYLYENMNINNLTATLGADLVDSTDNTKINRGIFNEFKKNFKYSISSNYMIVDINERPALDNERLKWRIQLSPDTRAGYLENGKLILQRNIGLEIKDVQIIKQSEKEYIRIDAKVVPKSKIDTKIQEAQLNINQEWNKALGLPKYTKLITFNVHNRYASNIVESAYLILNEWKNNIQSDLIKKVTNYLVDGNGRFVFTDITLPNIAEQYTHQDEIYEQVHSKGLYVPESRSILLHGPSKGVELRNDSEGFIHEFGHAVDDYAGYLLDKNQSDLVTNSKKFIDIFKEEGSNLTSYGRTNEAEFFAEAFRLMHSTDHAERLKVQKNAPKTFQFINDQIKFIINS
Large screens that a line does not name were inactive; ! = not confirmed by another sample. Only some compounds are listed: those with a hit (about 3.6% of all), similar ones and a draw of the others. Unless noted, no stated cut-off is given here; in the data, active means inhibition above about 30%; inconclusive means no clear call, values can overlap the other calls; inactive means below that.

Cc1ccc(CN2CCN(C(=O)C3CCC3)CC2)cc1	Autofluor counter 22954
NS(=O)(=O)c1ccc(NC=C2C(=O)OC3(CCCCC3)OC2=O)cc1	Autofluor counter 16483
CCCOc1ccc(-c2nc(C#N)c(NCC3CCCO3)o2)cc1 (configuration not stated)	Autofluor counter 24772
Cc1ccccc1CN1CCC(CNC(=O)C2CCCN(c3ncnc4c3nc3n4CCCCC3)C2)CC1 (configuration not stated)	none
Cc1nc2ccccc2c(=O)n1NC(=O)c1ccc(Cl)cc1	none
Cc1ccc(C2/C(=C(/O)c3ccccc3)C(=O)C(=O)N2CCN2CCOCC2)o1 (configuration not stated)	Autofluor counter 20379
CCCC(=O)Nc1ccccc1NC(=O)C1CCCCC1	Autofluor counter 23241
CC1Cc2ccccc2N1CC(=O)Nc1ccc2c(c1)OCO2 (configuration not stated)	Autofluor counter 20865
Cc1ccc(CN(C)CCc2ccccn2)cc1	none
O=C(NC1CC1)C1CCN(c2ccc(S(=O)(=O)N3CCOCC3)cc2Cl)CC1	Autofluor counter 22681
COCCn1nnnc1C(C(C)C)N(Cc1ccccc1)Cc1cc2cc(OC)ccc2[nH]c1=O (configuration not stated)	none
CC(C)(C)N1C(=O)[C@H]2[C@@H](c3ccc(Br)cc3)N3C(=O)N(c4cccc(Cl)c4)C(=O)[C@@]3(Cc3ccccc3)[C@H]2C1=O	none
N#Cc1ccccc1Cn1c(-c2cscn2)nc2ccccc21	Autofluor counter 22811, BoNT A protease inconclusive
COc1cccc(C(=O)N2CCC[C@H]2C(=O)N2CCC[C@H]2C(=O)N[C@H](C)c2ccccc2)c1	none (no result: MazF activator)
CCOCC(O)CS(=O)Cc1ccccc1 (configuration not stated)	Autofluor counter 24995
CCN(CC)S(=O)(=O)c1ccc(C(=O)/C=C/c2ccc(-c3ccc([N+](=O)[O-])cc3)o2)cc1	MazF activator 298, BoNT A protease 79, Anthrax LF prot 48
Cc1cc([N+](=O)[O-])nn1CC(=O)NNC(=S)Nc1ccc(Cl)cc1	Autofluor counter 23664
Cc1nn(Cc2ccc(F)cc2)c(C)c1NC(=O)c1cc(-c2ccc3c(c2)OCO3)on1	none
Cc1cc2cc(CNC(=O)NC3CCCCC3)ccc2n1C	none
Cc1cc2cc(CN3C(=O)c4ccccc4C3=O)ccc2n1C	BoNT A protease 88
CCc1c(C)sc(NC(=O)c2ccco2)c1C(=O)N1CCCCC1	Autofluor counter 22698
Cc1nn(C)cc1CN(C)C(=O)c1cc2nc(-c3ccco3)cc(C(F)(F)F)n2n1	none
Cc1ccc(C(C)NC(=O)c2ccncc2)cc1C (configuration not stated)	none
COC(=O)COc1cccc(NC(=O)c2ccccc2)c1	Autofluor counter 24578, BoNT A protease inconclusive
CC(=O)Nc1nc(C)c(Oc2ccccc2)c(=O)[nH]1	Autofluor counter 20911
Cc1c(C(=O)O)oc2c1C(O)CC(C)(C)C2 (configuration not stated)	Autofluor counter 16667!
O=C(NCCO)c1ccc(-c2cnc3cccnn23)cc1	none (no result: MazF activator)
O=C(COC(=O)C1CCN(S(=O)(=O)c2c(Cl)cccc2Cl)CC1)NCc1ccco1	Autofluor counter inconclusive
O=C(O)c1ccccc1-c1ccccc1C(=O)NCc1ccco1	none
CC(C)[C@@H](C(=O)NCC1CCCO1)N1C(=O)N2CCc3c([nH]c4ccccc34)[C@@]2(C)C1=O (some centres not stated)	none
CCN(CC)C(=O)C1=C(C)N(Cc2ccc(C(C)(C)C)cc2)C(=O)C(CC(=O)NC2CC2)C1 (configuration not stated)	none
C=CCNc1nc(-c2ccccc2)nc(-n2ccnc2)n1	Autofluor counter 18305
COc1ccc(N(CC(=O)NCCC2=CCCCC2)S(C)(=O)=O)cc1OC	Autofluor counter 22438
O=C(COc1ccc(Cl)cc1)Nc1nc(-c2ccc(S(=O)(=O)N3CCOCC3)cc2)cs1	Autofluor counter 22761, BoNT A protease inconclusive
CCCc1ccc(-c2cc(C(=O)NN3CCOCC3)c3ccccc3n2)cc1	Autofluor counter 23255
O=C1C2C3C=CC(C3)C2C(=O)N1CNc1ccccc1 (configuration not stated)	none
CCc1nnc(NC(=O)CCNC(=O)c2ccco2)s1	none
CCN1C[C@@H]2[C@@H]3C(=O)N(Cc4ccccc4)C(=O)[C@@H]3[C@](CC)(C1=O)N2C(=O)c1ccc(Cl)c(Cl)c1	none
CC(C)c1ccc(NC(=O)c2ccc(-c3ccnn3C)c3ccoc23)cc1	none (no result: MazF activator)

High-throughput results deposited in PubChem BioAssay by several laboratories.
